# CYP2C9 inhib – inhibitors of human CYP2C9 | CYP2C9 Supersomes, luciferin-H conversion, luminescence | P11712 | inhibition, % at 5 µM | 20% of 96,000 active;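 active means blocking of liver enzyme CYP2C9 beyond about 50% at 5 µM, limit read from the data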
# CYP2C19 activ – activators of human cytochrome P450 2C19 | recombinant CYP2C19, luciferin-H EGE luminescence; hits give high values; 0 = fully inhibited enzyme, 1 = untreated enzyme | AID 1025 | activation factor at 5 µM | P33261 | 96,000 tested, under 10 active;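 active means activation factor of at least 2 at 5 µM in the primary screen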;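 further: 0 = wells with 2.5 mM tranylcypromine and 1 = vehicle-only wells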
# sEH act – increases human soluble epoxide hydrolase activity; P34913; purified human sEH enzymatic activity, activator screen; activation, % at 2 µM; 0.04% of 91,000 active; AID 717; in the data active means activation above about 37%
# Target sequence (P34913 whole entry, looked up): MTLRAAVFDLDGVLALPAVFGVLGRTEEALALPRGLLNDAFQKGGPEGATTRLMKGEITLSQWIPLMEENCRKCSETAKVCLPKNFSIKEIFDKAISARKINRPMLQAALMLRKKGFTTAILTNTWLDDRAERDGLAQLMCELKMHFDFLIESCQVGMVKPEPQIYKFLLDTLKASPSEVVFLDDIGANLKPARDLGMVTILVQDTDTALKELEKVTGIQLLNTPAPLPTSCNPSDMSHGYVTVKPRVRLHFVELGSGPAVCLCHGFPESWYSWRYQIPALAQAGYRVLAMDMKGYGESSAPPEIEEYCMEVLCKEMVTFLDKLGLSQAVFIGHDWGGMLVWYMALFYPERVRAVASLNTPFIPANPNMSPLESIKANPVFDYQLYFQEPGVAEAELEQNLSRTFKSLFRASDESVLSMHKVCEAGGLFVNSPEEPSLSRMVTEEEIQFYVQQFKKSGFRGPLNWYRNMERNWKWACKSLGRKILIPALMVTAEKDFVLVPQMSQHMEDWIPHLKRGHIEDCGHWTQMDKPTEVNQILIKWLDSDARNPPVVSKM
# sEH inh – inhibitors of human soluble epoxide hydrolase | P34913 | recombinant human sEH enzymatic activity assay | inhibition, % at 2 µM | 0.34% of 91,000 active | AID 707; in the data active means inhibition above about 80%
# CYP2C9 activ – activators of human CYP2C9. recombinant CYP2C9, luciferin-H conversion, luminescence; hits give high values; factor 1 = untreated enzyme, 0 = blocked. activation factor at 5 µM. 1.4% of 96,000 active;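 active means activation factor of 2 or more for CYP2C9 at a 5 µM dose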;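 further: 0 = sulfaphenazole-blocked wells and 1 = vehicle-only wells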
# CYP2C19 inh – blocks human cytochrome P450 2C19; inhibition, % at 5 µM; 21% of 96,000 active; CYP2C19 Supersomes, luciferin-H EGE luminescence, 30 min; AID 778;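 active means CYP2C19 inhibition above a set limit at 5 µM in the primary screen, cut at about 50% in these data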;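 further: plate controls were negative control wells for no effect and 2.5 mM tranylcypromine positive control for full effect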
# Starred values were filed as active, the others as inactive; . = no result given. An excerpt weighted towards active compounds, which were near 27% of everything screened.
SMILES,CYP2C9 inhib,CYP2C19 activ,sEH act,sEH inh,CYP2C9 activ,CYP2C19 inh
CCOc1ccccc1C(=O)Nc1ccccc1O,-468.7,0.7,8.6,-5.1,5.7*,27.4
O=C(Cc1sc(-c2ccccc2Cl)nc1-c1ccccc1)Nc1ccc(F)cc1,72.7*,0.6,2.2,-1.9,0.3,38.9
CCCSc1oc(-c2ccco2)nc1S(=O)(=O)c1ccccc1,-24.0,0.1,7.2,-1.7,1.2,89.8*
Cc1nn(Cc2ccccc2)c2c1C(c1ccco1)C(C#N)=C(N)O2 (stereo not drawn),3.0,1,2.4,-1.4,1,4.0
Nc1nc(SCC(=O)Nc2ccccc2Sc2ccc(Cl)cc2)n[nH]1,98.8*,0,-1.6,3.4,0,100.4*
Cc1ccccc1OCC(=O)Nc1ccc2c(c1)OCO2,29.8,0.3,-26.7,26.6,0.7,66.3*
C=CCSc1nnc(-c2ccncc2)n1-c1ccc(OCC)cc1,54.1*,0,1.8,0.5,0.5,99.2*
CCCc1cc(C(N)=O)c(NC(=O)c2cc(C)on2)s1,63.8*,0.8,1.4,0.0,0.4,18.2
Cc1cc(C)nc(N2CCCC(C(=O)Nc3cc(F)ccc3C)C2)n1 (stereo not drawn),-25.8,0.4,-10.2,7.5,1.3,64.7*
Cc1ccc(S(=O)(=O)/N=c2\sccn2C)cc1,-122.1,0.8,-0.4,-0.7,2.2*,21.1
Cc1ccc(SCc2nc(-c3ccccn3)no2)cc1,51.7*,0.1,-6.9,7.4,0.5,85.5*
Cc1ccc(NC(=O)c2cc(-c3ccco3)on2)cc1C,-50.5,1.2,.,.,1.5,-17.9
CCOc1ccccc1CNC(=O)c1cc2oc3ccccc3c2n1CC,-10.9,0.3,-1.9,2.1,1.1,65.5*
Cc1ccc(N2CCCCn3c2nc2c3c(=O)[nH]c(=O)n2C)cc1,12.1,0.9,4.5,-5.0,0.9,7.8
Cn1c(SCC(=O)c2ccc3c(c2)OCCO3)nnc1C1CC1,.,.,-2.1,1.4,.,.
O=C1CSC(c2cn(-c3ccccc3)nc2-c2ccccc2)N1Cc1ccco1 (stereo not drawn),96.2*,0.1,1.2,0.3,0,85.7*
O=C(CN(Cc1ccc(Cl)c(Cl)c1)S(=O)(=O)c1ccccc1)N/N=C\c1ccc2c(c1)OCO2,64.8*,0.8,-12.0,13.0,0.4,19.4
C=CCOC(=O)c1sc(NC(=O)c2ccco2)nc1C,81.8*,0.8,7.1,-7.5,0.2,16.3
CN(C)CC(=O)c1ccc(-c2ccccc2)cc1,1.6,1,-2.3,1.8,1,-2.4
CC1=C(C(=O)N(C)C)C(c2cccc(Cl)c2)NC(=O)N1 (stereo not drawn),-1.3,1,.,.,1,4.7
CCCC(=O)N1CCN(c2ccc(NC(=O)c3sc4ccccc4c3Cl)cc2)CC1,-1.0,0.9,10.1,-8.9,1,14.8
Cn1nnnc1SCC(=O)N1c2ccccc2Sc2ccc(Cl)cc21,35.6,0.3,3.5,-5.4,0.6,74.7*
O=C(Nc1ccccc1)C1CCN(c2nccs2)CC1,29.7,0.2,-18.1,17.8,0.7,84.9*
CCS(=O)(=O)N1Cc2ccccc2CC1C(=O)NCC12CC3CC(CC(C3)C1)C2 (stereo not drawn),68.0*,0.1,6.1,-3.3,0.3,91.5*
CCOC(=O)c1cnn(-c2nc(-c3ccccc3)cs2)c1C(F)(F)F,87.8*,0.6,8.4,-8.9,0.1,42.6
SMILES,CYP2C9 inhib,CYP2C19 activ,sEH act,sEH inh,CYP2C9 activ,CYP2C19 inh
Cc1ccc(/C=N/Nc2ncc(Cl)cc2Cl)s1,-23.9,0.8,-24.1,25.6,1.2,23.3
O=C(Nc1ccccc1)c1ccc(NCc2ccco2)c(S(=O)(=O)N2CCOCC2)c1,90.4*,0.1,-4.9,3.1,0.1,86.6*
O=C(CCc1nc2ccccc2c(=O)[nH]1)NC1CCN(Cc2ccccc2)CC1,23.2,0.9,.,.,0.8,9.9
O=C(NCc1ccccc1F)c1ccc2c(c1)OCO2,9.5,0.3,3.1,0.1,0.9,72.7*
CC1CC(C)CN(CC(=O)N2CCc3[nH]c4ccccc4c3C2)C1 (stereo not drawn),48.5,0.3,-4.8,5.8,0.5,65.5*
O=C(Cn1nnc2ccccc21)C1CC1,15.6,1,.,.,0.8,-1.0
O=C(c1cccc(Br)c1)c1cn(-c2ccccc2)nc1C(=O)c1ccccc1,45.8,0.6,-5.0,7.1,0.5,38.3
O=C(CSc1nnc2sc3ccccc3n12)NCc1ccco1,-186.2,0.8,-26.6,25.0,2.9*,22.2
CCn1ncc(/C=N\NC(=O)c2csc3ccccc23)c1C,-31.7,0.9,-67.9,68.1,1.3,12.7
O=C(Nc1cccc(S(=O)(=O)C(F)F)c1)c1ccc(Cl)c(S(=O)(=O)N2CCOCC2)c1,-1.8,1.1,.,.,1,-12.2
O=S(=O)(Nc1ccc(Cc2ccncc2)cc1)c1ccc(Br)s1,100.0*,0.3,-1.9,2.1,0,72.4*
COc1ccc(OC)c(NC(=O)CSc2nnc(Cc3cccn3C)n2CCc2ccccc2)c1,37.3,0.6,.,.,0.6,35.8
O=C(COc1ccccc1Cl)N1CCN(c2ccc([N+](=O)[O-])c(N3CCCCC3)c2)CC1,84.2*,0.4,-3.1,5.4,0.2,59.1*
C=CCNc1nc2c(c(=O)[nH]c(=O)n2C)n1CCCCC,9.2,0.9,11.4,-10.0,0.9,6.3
CNC(=O)c1nc(C)n(-c2cc(Cl)ccc2Cl)n1,-13.1,1.1,0.1,0.7,1.1,-8.1
Oc1c(C(Nc2ccccn2)c2ccccn2)ccc2cccnc12 (stereo not drawn),67.0*,0.5,.,.,0.3,48.0
CCCCn1c(NC(C)CC)nc2c1c(=O)[nH]c(=O)n2C (stereo not drawn),53.3*,0.9,-15.3,14.9,0.5,8.6
N#Cc1ccccc1Cn1c(-c2cscn2)nc2ccccc21,24.3,0.5,4.3,-3.7,0.8,50.0*
CCOC(=O)N1CCN(CCC(=O)Nc2ccc(Br)cc2)CC1,94.8*,0.1,-5.8,6.7,0.1,92.1*
Cc1cc(N)n(-c2ccc3ccccc3c2)n1,0.9,0.9,.,.,1,11.7
O=C(COc1ccc(Cl)cc1Cl)NCCC1=CCCCC1,13.7,0.9,-4.7,2.7,0.9,10.5
Cc1ccc(CNC(=O)C2C3C=CC(C3)C2C(=O)O)cc1 (stereo not drawn),12.9,0.5,0.6,4.3,0.9,53.4*
Cc1nc(C)c(C(=O)C2=C(O)C(=O)N(CCCn3ccnc3)C2c2ccc(Cl)cc2)s1 (stereo not drawn),58.9*,0.8,.,.,0.4,24.4
Cc1ccc(S(=O)(=O)/N=C2/C=C(C3C(=O)CC(C)(C)CC3=O)C(=O)c3ccccc32)cc1,62.3*,1,-13.0,11.0,0.4,0.4

# Screens as filed in PubChem BioAssay.
